# Data taken from the supplement of paper PMC5662767.
# System: Drosophila S2 cl14 SmoIP sensor cells
# Test: normalized SmoIP GFP fluorescence (untreated unstimulated = 0%, untreated Hh-stimulated = 100%); higher = more Smo activation sensor fluorescence
# Conditions: stimulation: mock conditioned medium (-Hh); compound concentration: 2 uM; 24 h
# 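Also: flow cytometry read-out as median GFP intensity of gated cells, compounds added 30 min before Hh-conditioned or mock medium, mock-treated cells serving as unstimulated baseline.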
row,SMILES,normalized SmoIP GFP fluorescence
1,N#CC(=C(/N)Sc1ccccc1N)/C(C#N)=C(/N)Sc1ccccc1N,23.1%
2,CN(C)C(=O)c1ccc(S(=O)(=O)c2ccc(NC(=O)[C@@](C)(O)C(F)(F)F)c(Cl)c2)cc1,-2.1%
3,CCOC(=O)[C@H]1O[C@@H]1C(=O)N[C@@H](CC(C)C)C(=O)NCCC(C)C [Aloxistatin],3.51%
4,COC(=O)Nc1ccc(-c2nc(N3CCOCC3)c3cnn(C4CCN(C(=O)OC)CC4)c3n2)cc1,-12.5%
5,COc1cc(Nc2ncc(F)c(Nc3ccc4c(n3)NC(=O)C(C)(C)O4)n2)cc(OC)c1OC [R406(free-base)],9.32%
6,C=CC[N+]1([C@H]2C[C@H]3[C@@H]4CC[C@H]5C[C@H](O)[C@@H](N6CCOCC6)C[C@]5(C)[C@H]4CC[C@]3(C)[C@H]2OC(C)=O)CCCC1 [Rocuronium-bromide],10.2%
7,CCOc1cc(CC(=O)N[C@@H](CC(C)C)c2ccccc2N2CCCCC2)ccc1C(=O)O [Repaglinide],6.52%
8,C=C1C(=O)O[C@@H]2/C=C(\C)CC/C=C(\C)CC[C@@H]12 [Costunolide],27.4%
9,COc1ccc(-c2nc(N3CCOCC3)c3sc(CN(C)c4ncc(C(=O)NO)cn4)cc3n2)cn1 [cudc-907],82.3%
10,COc1nc(C)cnc1NS(=O)(=O)c1cccnc1-c1ccc(-c2nnco2)cc1 [Zibotentan(ZD4054)],-1.13%
11,CCNC(=O)c1noc(-c2cc(C(C)C)c(O)cc2O)c1-c1ccc(CN2CCOCC2)cc1,32.9%
12,CCc1cc(Nc2nccc(-c3c(-c4ccc(OC)c(C(=O)Nc5c(F)cccc5F)c4)nc4ccccn34)n2)c(OC)cc1N1CCC(N2CCN(S(C)(=O)=O)CC2)CC1,25.3%
